An excerpt weighted towards active compounds, which were near 19% of everything screened.
IL-1B inflam inh: qHTS for Inhibitors of Inflammasome Signaling: IL-1-beta AlphaLISA Primary Screen; THP-1 LPS/ATP IL-1B secretion, AlphaLISA, 16 h; stronger effect = lower value; actives 4.7% (n = 360,000); activity change, % at 57.5 µM; in the data active = activity change below about -50%; inconclusive = mostly about -30% to -49%
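THP-1 cells pretreated 1 hr with compounds (up to 57.5 uM final), then stimulated with LPS (250 ng/mL final) plus ATP (1.25 mM final); secreted IL-1B measured by AlphaLISA after 16 hr, decreased signal indicating inhibition.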
HT1080 IDH1KD tx: qHTS for induction of synthetic lethality in tumor cells producing 2HG: qHTS for the HT-1080-IDH1KD cell line; HT-1080 IDH1 knockdown viability, ATP luminescence, 48 h; actives 2% (n = 360,000); Potency, µM (titrated, usually from 46.1 µM), for inactives: top-dose activity, negative = toxicity, most hits filed as cytotoxic;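 note: potency is the fitted concentration of half-maximal effect; 0% = DMSO wells and -100% = cell-free medium wells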
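In this qHTS, HT-1080 cells depleted of IDH1 are exposed for 48 h at 37 °C to compound titrations. Toxicity is scored from CellTiter-Glo luminescence, with DMSO as full viability and medium alone as none.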
DT40 TDP1 CPT: qHTS for Inhibitors of human tyrosyl-DNA phosphodiesterase 1 (TDP1): qHTS in cells in presence of CPT; chicken DT40 Tdp1-/-;hTDP1 cells + 20 nM CPT, ATP luminescence, 48 h; Potency, µM (highest dose often 46.2 µM), inactives show at the highest dose activity change, negative = growth inhibition, actives largely listed as inhibitors; actives 12% (n = 420,000); note: potency is the fitted concentration of half-maximal effect; nearly all actives have a fitted effect of over 55% in size
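Chicken DT40 Tdp1-/- cells stably complemented with human TDP1 were seeded at 400 cells/well in medium containing 20 nM camptothecin, exposed to pin-transferred compounds, and grown at 37 °C for at least 48 hr. Viability was read as ATP luminescence.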
HT1080NT lethal: qHTS for induction of synthetic lethality in tumor cells producing 2HG: qHTS for the HT-1080-NT fibrosarcoma cell line; HT-1080-NT fibrosarcoma viability, CellTiter-Glo ATP luminescence, 48 h; AID 686970, 2013; actives 1.6% (n = 360,000); Potency, µM (series often up to 46.1 µM), for inactives: at the top dose activity, negative = less viability, actives largely listed as cytotoxic;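 note: NT is the 2HG producing partner of a matched IDH1 knockdown line; potency is the fitted concentration of half-maximal effect; 0% = DMSO-treated cells and -100% = media-only wells without cells; nearly all actives have a fitted effect of over 55% in size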
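Viability by CellTiter-Glo luminescence after 48 h compound exposure at 37C of HT-1080-NT cells (750/well, RPMI, 5% FBS). % activity scaled between DMSO wells and medium-only wells, then curve-fitted and categorized by curve class.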
DT40 TDP1 no CPT: qHTS for Inhibitors of human tyrosyl-DNA phosphodiesterase 1 (TDP1): qHTS in cells in absence of CPT | Potency, µM (top dose mostly 46.2 µM), inactives show top-dose activity change, negative = growth inhibition, hits mostly inhibitors | DT40 Tdp1-/- hTDP1 cells, no CPT, ATP luminescence, 48 h | actives 15% (n = 420,000); note: potency is the fitted concentration of half-maximal effect; nearly all actives have a fitted effect of over 55% in size
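Camptothecin absent (DMSO only). Human TDP1-complemented DT40 knockout cells, 400 cells/well, 37 °C for minimum 48 hr; ATP measured via CellTiter-Glo, 30 min dark incubation, luminescence.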
uPA generation: qHTS for Inhibitors of Cell Surface uPA Generation; cell surface uPA generation assay, qHTS; Potency, µM (highest dose often 38.3 µM), for inactives: top-dose activity change, negative = inhibition, hits mostly inhibitors; actives 0.31% (n = 330,000); active = well fitted inhibition curve with a large enough effect; inconclusive = small, poorly fitted or top-dose-only effect; inactive = no such curve, though single readings can be large or run the other way; tested in mouse RAW 264.7 cells; note: potency is the fitted concentration of half-maximal effect; nearly all actives have a fitted effect of over 55% in size
* marks the source's active call; other numbers are inactive results; ? = inconclusive; · = not tested or not shown; [ ] = another dose, or the depositor's remark. Unless noted, calls come from the whole dose curve; as a rule, active = well fitted curve in the direction sought with a large enough effect; inconclusive = small, poorly fitted or top-dose-only effect, or another doubt; inactive = no such curve, though single readings can be large; an effect the other way counts as inactive or inconclusive. Unless noted, % is set by controls: 0 for no effect and ±100 for the full control effect.

SMILES	IL-1B inflam inh	HT1080 IDH1KD tx	DT40 TDP1 CPT	HT1080NT lethal	DT40 TDP1 no CPT	uPA generation
COCCCNC(=O)c1ccc(Cn2c(=O)c3ccccc3n(CC(=O)NCCc3ccc(OC)c(OC)c3)c2=O)cc1	-4.7	2.5%	23.1µM*	-9.8%	18.4µM*	-2.1%
COc1ccc2[nH]cc(CCNC(=O)Nc3ccccc3C)c2c1	-0.3	12.8%	26.4%	18.2%	-7.0%	-2.1%
C[C@@H]1CN([C@H](C)CO)C(=O)c2cccc(NS(=O)(=O)c3cccs3)c2O[C@H]1CN(C)Cc1ccccc1	35.5	8.4%	11.6µM*	-0.2%	11.6µM*	0.7%
CCOc1ccc(C(=O)c2cn(CC(=O)Nc3ccc(Cl)cc3)c3cc4c(cc3c2=O)OCCO4)cc1	·	·	?	·	6.51µM*	·
CN1c2ccccc2C(O)=C(C(=S)Nc2ccc(F)c(Cl)c2)S1(=O)=O	-3.2	-27.0%	?	?	18.4µM*	-2.1%
O=C(NC(=S)N1CCN(Cc2ccccc2)CC1)c1cccnc1	17.0	26.1%	16.4µM*	11.0%	20.6µM*	3.0%
COC(=O)C[C@@H]1CC[C@H](NC(=O)Nc2ccc(OC)cc2)[C@@H](CO)O1	-56.9*	19.8%	1.9%	13.6%	7.9%	·
NC(=O)C1CCN(C(=O)c2ccc(Cl)c(NC(=O)c3cccs3)c2)CC1	-24.9	6.4%	5.5%	5.7%	0.2%	·
Cc1ccc(Cn2c(C(=O)O)c(CNC3CCCCCC3)c3ccc(C)cc32)cc1	·	·	4.3%	·	-18.3%	·
COc1ccc(C2CC(c3ccccc3)=NN2C(=O)c2cccs2)cc1 (centres undefined)	-22.7	?	23.1µM*	?	?	·
COC(=O)C[C@H]1C[C@H]2c3cc(NS(=O)(=O)c4ccc(OC)cc4)ccc3O[C@H]2[C@H](CO)O1	10.0	-0.9%	?	7.6%	?	·
Cc1ccc(NC(=O)C(=O)NCCCN2CC(C(=O)O)CC2=O)cc1 (centres undefined)	5.5	-3.5%	22.6%	1.7%	3.5%	0.6%
O=[N+]([O-])c1cc([N+](=O)[O-])c(Oc2ccccc2F)cc1NN1CCCCC1	36.8	6.2%	?	13.5%	-24.6%	11.0%
C/C(=N\NC(=O)c1c(Br)c(C)nn1C)c1ccc(NC(=O)c2ccoc2C)cc1	13.2	-15.8%	-3.4%	-12.9%	23.1µM*	-0.5%
CCOc1ccccc1CNC(=O)c1cc2n(n1)CCCN(Cc1ccc(C)cc1)C2=O	·	·	16.4µM*	·	14.6µM*	·
CCCCC(NC(C)=O)c1nc2ccccc2n1CCC (centres undefined)	16.3	-3.5%	?	-2.7%	5.8µM*	-0.9%
NC(=O)C1CCN(C(=O)c2cc(-c3ccc(Cl)cc3)nc3ccccc23)CC1	-14.8	-2.9%	1.1%	3.5%	?	2.0%
COc1cccc(CNC(=O)c2c(OC)cc(=O)n3c2CCN(C(=O)c2ccc(C)cc2C)CC3)c1	·	·	-0.9%[9.04 µM]	·	-11.9%	·
COc1cn(-c2ccccc2)nc1C(=O)Nc1ccc(C)cc1Cl	-12.8	-23.0%	-5.7%	-9.8%	?	2.1%
COC(=O)c1ccccc1OCc1cccc(C)n1	-11.2	9.1%	0.2%	3.3%	-17.1%	-1.1%
CCC(C)NCCCCOc1ccc(Cl)cc1C (centres undefined)	?	?	?	?	20.6µM*	7.2%
CC(C)NC(=S)n1cc(C(=O)c2cc(Cl)cc(Cl)c2O)cn1	38.6	-21.0%	-1.4%	-8.4%	-6.1%	0.9%
CCOc1ccc(CCN2C(=O)C(=O)N([C@@H](Cc3ccccc3)CN3CCC[C@H]3CN3C(=O)C(=O)NC[C@@H]3Cc3ccccc3)C[C@@H]2Cc2ccccc2)cc1	?	?	?	?	23.1µM*	·
